# Laboratory results published in ChEMBL document CHEMBL3988442, “University of Dundee, Small-Polar-MMV Screening Library” (2021).
# In all, about 48,000 compounds went through this assay and about 13,000 (27%) showed an effect of 50% or more. Some of the results follow.
# Tested on: Wolbachia pipientis
# Experiment: Anti-Wolbachia Cell-Based Screen
# Format: functional
# Design: scale not given: in the data most compounds retested in dose-response had high values
# Settings: 5 µM
row,Compound,Percent Effect
1,CNC(=O)CCc1cc(C)nc(C2CCN(c3ccccc3)CC2)c1,115.5%
2,CN(C(=O)c1ccccn1)c1nc2c(s1)CCc1c-2cnn1C,-10.1%
3,CCO[C@@H]1CC[C@H]2[C@H]1OCCN2C(=O)c1ccc(OC)c(F)c1,-22.06%
4,NC(=O)CN1CCC(NC2CSCCc3ccccc32)CC1 (stereo not given),-6.664%
5,Cn1cnnc1S(=O)(=O)Cc1cc(Cl)c2c(c1)OCCO2,-9.232%
6,CC(=O)N(C)CC(=O)Nc1cc(C(F)(F)F)c[nH]c1=O,-5.133%
7,CN(C)CCN1CCc2c(nnn2C)C1COCc1ccccc1.O=C(O)C(F)(F)F.O=C(O)C(F)(F)F (stereo not given),6.935%
8,c1ccc2c(N3CCCCC3)cnnc2c1,-32.94%
9,N#Cc1cc(F)ccc1CN1CCCCC1Cn1cncn1 (stereo not given),7.796%
10,Cc1nc(C)n(C2CCCN(C(=O)c3cc4ccccc4n3C)C2)n1 (stereo not given),8.769%
11,Oc1c(F)cc(CNc2cccc(-c3nnc[nH]3)c2)cc1F,3.752%
12,CN1CCCC[C@@H]2[C@H]1[C@@H](c1ccccc1)CCN2C(=O)c1cnccn1,3.186%
13,COc1cccc2c1OCC(C(=O)N1Cc3ccccc3C1)C2 (stereo not given),-46.74%
14,CN(C)CCN(Cc1ccccc1)C(=O)CN1CCCNC1=O,-13.77%
15,O=C(Cc1cccc(F)c1)NCCCNC(=O)c1cccc(O)c1,95%
16,Cc1nc2c(c(N3CCCC(OCc4ccccn4)C3)n1)CCNCC2 (stereo not given),98.85%
17,COc1ccc(CCC(=O)N(C)CCN2CCOCC2)cc1OC,6.913%
18,Cn1ncc2c(N[C@H]3CC[C@@H](N)CC3)nc(C(C)(C)C)nc21,-50.36%
19,CC(C)NC(=O)c1ccc(NC(=O)NC(C)c2ccccn2)cc1 (stereo not given),-7.886%
20,CC(C)OCCS(=O)(=O)N1CCN(Cc2ccco2)CC1,-6.984%
21,Cc1ccc(NC(=O)Cn2cc(I)cn2)cc1,92.57%
22,Cn1nccc1-c1ccc2nc(C3CCNCC3)nn2c1,98.45%
23,Cc1ccccc1C(C(=O)NCCN1CCC(CO)CC1)N(C)C (stereo not given),-0.033%
24,Cn1cc(CN2CCn3cc(CNC(=O)CC4CC4)nc3C2)cn1.O=C(O)C(F)(F)F,-2.745%

row,Compound,Percent Effect
1,Cl.O=C(Cn1c(-c2ccco2)cc2cccnc21)N1CCCC1,109.6%
2,Cc1cn[nH]c1C1COCCN1C(=O)c1ccc2[nH]nnc2c1 (stereo not given),120.8%
3,O=C1CCC(c2nc(C3CCN(C(=O)Cc4cccs4)CC3)no2)N1 (stereo not given),131.4%
4,Cc1nc(C2CCN(CC(=O)NC3CC3)CC2)cc(N2CCOCC2)n1,-4.261%
5,CC(C#N)CNS(=O)(=O)c1ccc(Br)c(F)c1 (stereo not given),3.318%
6,Cn1cc(C2CC3(CCN(C(=O)c4ccsc4)CC3)NC2=O)cn1 (stereo not given),-8.602%
7,CCSCCNc1cc(C)nc2c(C)c(C)nn12,76.05%
8,CCSc1ccccc1C(=O)N1CCC(S(=O)(=O)c2nncn2C)CC1,-2.113%
9,COCCn1nc(C(=O)N(C)Cc2ccc3ccccc3c2)ccc1=O,98.47%
10,Cc1ncnc2c1CCN(CC1CCOC1)CC2.O=C(O)C(F)(F)F (stereo not given),17.43%
11,COc1ccc(C)c2c1N(C(=O)c1ccc3nnc(C)n3c1)CCC2,-2.27%
12,Cc1ccc(Cl)c(CN2CCN(C)C(C(=O)O)C2)c1F (stereo not given),102.6%
13,CC(C)C1CN(Cc2c[nH]cn2)CCCN1CC1CC1 (stereo not given),17.94%
14,O=C(c1ccc(F)c(Cl)c1)N1C[C@@H]2CC[C@H](C1)N(Cc1ccccc1)C2,2.522%
15,CS(=O)(=O)NCC1(c2ccccc2Br)CC1,1.161%
16,CN(C)C(=O)N[C@@H]1CN(S(C)(=O)=O)[C@@H]2CCCO[C@@H]21,-12.16%
17,COc1cc(CCC(=O)N2CCC(c3cc4nccnc4[nH]3)CC2)on1,109.8%
18,CCCOc1ccccc1CN[C@@H]1CCC[C@H]1Cc1cc(C)no1.O=C(O)CC(O)(CC(=O)O)C(=O)O,112%
19,CCN1CC2(CC1=O)CN(C(=O)N(C)C)CCN(S(C)(=O)=O)C2 (stereo not given),-16.32%
20,Cc1cccc(-n2nc(CC(C)C)nc2[C@H](C)O)c1,-4.735%
21,CNS(=O)(=O)CC1CCCN1c1ccc(Br)cn1 (stereo not given),-12.02%
22,CCCc1c(C(=O)N2CCN(c3cnccn3)CC2)cnn1C,10.15%
23,COc1cc(OC)cc(C2CCN(CC(=O)NCC(F)(F)F)C2)c1 (stereo not given),-9.174%
24,O=c1c2cccc(Cl)c2ncn1C1CCNC1 (stereo not given),5.785%

row,Compound,Percent Effect
1,CN1CCN(C(C)(C)CNC(=O)C2CCCN2S(C)(=O)=O)CC1 (stereo not given),10.51%
2,CCc1nnc(CNC2CCN(c3ncnc4c(C)csc34)CC2)s1,6.605%
3,COCCN1CC(C(=O)N(C)Cc2csc(C)n2)CC1=O (stereo not given),9.291%
4,CC(Cn1cncn1)NCc1nncn1C1CCCCC1 (stereo not given),-14%
5,CN(C)Cc1nnc2n1CCN(Cc1cccnc1)C2,-0.7549%
6,Cc1cc(C)c(CNC(=O)NCCNc2ncccn2)c(=O)[nH]1,-4.444%
7,O=C(C1CCC1)N1CC[C@H](O)[C@@H]1Cc1cccnc1.O=C(O)C(F)(F)F,95.67%
8,OCCN1CCN(Cc2coc(-c3cccc(Cl)c3)n2)CC1,116.8%
9,O=C(C1CCCO1)N1CCC2(CC1)COCCN(Cc1cccnc1)C2.O=C(O)C(F)(F)F.O=C(O)C(F)(F)F (stereo not given),128.2%
10,CCCC(=O)N(CCCN1CCOCC1)c1nc2c(F)cccc2s1.Cl,33.03%
11,O=C(N[C@H]1CCCC[C@@H]1O)c1cccc(-c2nc3ccccc3[nH]2)c1,102.7%
12,O=C1[C@H]2CN(S(=O)(=O)C3CC3)C[C@H]2CN1CC1CC1,100.8%
13,Cn1nc(CNC(=O)C2CC2)cc1C1CC1,4.922%
14,CC(C)N1CCC(NCc2cccnc2N(C)Cc2ccccc2)CC1,-0.8543%
15,CNc1nc(C2CCCN2C(C)=O)nc2c1CCN(CC1CC1)C2 (stereo not given),-2.53%
16,CS(=O)(=O)N1CCc2ccc(=O)n(CC3CCOCC3)c2CC1,-13.75%
17,OCCN1CCc2[nH]nc(C(c3ccccc3)c3ccccc3)c2C1,13.32%
18,Cc1ccc(OCC(=O)Nc2ncccc2OC(F)F)cc1,-8.184%
19,COCC1c2nnn(CC3CC3)c2CCN1C(=O)CS(C)(=O)=O (stereo not given),-0.612%
20,CN(Cc1ccc(F)cc1)CC1(O)CCN(C(=O)c2ccccn2)C1 (stereo not given),129.8%
21,O=C(c1ccc(F)cc1)N(CCCO)S(=O)(=O)c1cccs1,17.63%
22,CCn1nc(C)c(CN(CCCN(C)C)Cc2ccccn2)c1C,80.15%
